Test results from publication PMC5540273 (PLoS ONE, 2017).

Assays:
Conditions in all cases: concentration: 1 μM, replicates: in singlicate; n = 1
FLT3 = tested on: FLT3
FLT4 = tested on: FLT4
FRK = tested on: FRK
FYN = tested on: FYN
GAK = tested on: GAK
GCN2(Kin.Dom.2,S808G) = tested on: T1, GCN2(Kin.Dom.2,S808G)
T1 construct: gene EIF2AK4

GRK1 = tested on: GRK1
GRK2 = tested on: T2, GRK2
T2 construct: gene ADRBK1

GRK3 = tested on: T3, GRK3
T3 construct: gene ADRBK2

GRK4 = tested on: GRK4
GRK7 = tested on: GRK7
GSK3A = tested on: GSK3A
GSK3B = tested on: GSK3B
HASPIN = tested on: T4, HASPIN
T4 construct: gene GSG2

HCK = tested on: HCK
HIPK1 = tested on: HIPK1
HIPK2 = tested on: HIPK2
HIPK3 = tested on: HIPK3
HIPK4 = tested on: HIPK4
HPK1 = tested on: HPK1
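Note: KINOMEscan kinase panel screen.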

| SMILES | %Inh (FLT3) [%] | %Inh (FLT4) [%] | %Inh (FRK) [%] | %Inh (FYN) [%] | %Inh (GAK) [%] | %Inh (GCN2(Kin.Dom.2,S808G)) [%] | %Inh (GRK1) [%] | %Inh (GRK2) [%] | %Inh (GRK3) [%] | %Inh (GRK4) [%] | %Inh (GRK7) [%] | %Inh (GSK3A) [%] | %Inh (GSK3B) [%] | %Inh (HASPIN) [%] | %Inh (HCK) [%] | %Inh (HIPK1) [%] | %Inh (HIPK2) [%] | %Inh (HIPK3) [%] | %Inh (HIPK4) [%] | %Inh (HPK1) [%] |
| --- | --- | --- | --- | --- | --- | --- | --- | --- | --- | --- | --- | --- | --- | --- | --- | --- | --- | --- | --- | --- |
| Cc1ccc(C(=O)Nc2ccc(Nc3ccnc4cc(-c5ccccn5)ccc34)cc2O)cc1.Cl [GW440146] | 0 | 0 | 48 | 41 | 7 | 12 | 0 | 0 | 24 | 0 | 0 | 7 | 4 | 30 | 72 | 8 | 0 | 4 | 0 | 34 |
| Cc1cccc(-c2nc(C)cc(Nc3ccncc3)n2)n1 [GSK257997] | 5 | 13 | 0 | 36 | 0 | 0 | 0 | 0 | 0 | 0 | 0 | 27 | 17 | 31 | 0 | 0 | 0 | 7 | 0 | 34 |
| Cc1cc(N2Cc3ccccc3C2)nc(Nc2ccc(S(=O)(=O)N3CCOCC3)cc2)n1.Cl [GSK1669917] | 0 | 3 | 11 | 0 | 0 | 0 | 0 | 0 | 0 | 0 | 0 | 0 | 0 | 0 | 0 | 0 | 0 | 0 | 0 | 34 |
| CCCc1ccc(S(=O)(=O)NC2CCN(c3ccnc(Nc4ccc(F)cc4)n3)C2)cc1 (stereo not shown) [GSK1379715] | 0 | 0 | 8 | 0 | 10 | 0 | 100 | 0 | 33 | 0 | 0 | 2 | 21 | 0 | 0 | 0 | 0 | 0 | 0 | 37 |
| Cn1ccc2ncnc(Oc3ccc(Nc4nc5ccccc5[nH]4)cc3)c21 | 0 | 0 | 0 | 0 | 0 | 0 | 4 | 0 | 0 | 9 | 0 | 12 | 0 | 50 | 8 | 17 | 0 | 0 | 9 | 0 |
